# Reference: publication PMC4336329 (PLoS ONE, 2015)
# Among all 310,000 compounds or so, about 2,200 (0.71%) showed an effect of 50% or more. The effect is printed as a negative number. Shown is part of a subset that was picked to be rich in strong results.
# Molecular target: human ether-à-go-go-related gene (hERG) potassium channel (human, UniProt Q12809)
# Test: primary screen, population patch clamp on CHO cells stably expressing hERG; higher = less effect of the substance
# Sequence of human ether-à-go-go-related gene (hERG) potassium channel (Q12809 whole entry, looked up): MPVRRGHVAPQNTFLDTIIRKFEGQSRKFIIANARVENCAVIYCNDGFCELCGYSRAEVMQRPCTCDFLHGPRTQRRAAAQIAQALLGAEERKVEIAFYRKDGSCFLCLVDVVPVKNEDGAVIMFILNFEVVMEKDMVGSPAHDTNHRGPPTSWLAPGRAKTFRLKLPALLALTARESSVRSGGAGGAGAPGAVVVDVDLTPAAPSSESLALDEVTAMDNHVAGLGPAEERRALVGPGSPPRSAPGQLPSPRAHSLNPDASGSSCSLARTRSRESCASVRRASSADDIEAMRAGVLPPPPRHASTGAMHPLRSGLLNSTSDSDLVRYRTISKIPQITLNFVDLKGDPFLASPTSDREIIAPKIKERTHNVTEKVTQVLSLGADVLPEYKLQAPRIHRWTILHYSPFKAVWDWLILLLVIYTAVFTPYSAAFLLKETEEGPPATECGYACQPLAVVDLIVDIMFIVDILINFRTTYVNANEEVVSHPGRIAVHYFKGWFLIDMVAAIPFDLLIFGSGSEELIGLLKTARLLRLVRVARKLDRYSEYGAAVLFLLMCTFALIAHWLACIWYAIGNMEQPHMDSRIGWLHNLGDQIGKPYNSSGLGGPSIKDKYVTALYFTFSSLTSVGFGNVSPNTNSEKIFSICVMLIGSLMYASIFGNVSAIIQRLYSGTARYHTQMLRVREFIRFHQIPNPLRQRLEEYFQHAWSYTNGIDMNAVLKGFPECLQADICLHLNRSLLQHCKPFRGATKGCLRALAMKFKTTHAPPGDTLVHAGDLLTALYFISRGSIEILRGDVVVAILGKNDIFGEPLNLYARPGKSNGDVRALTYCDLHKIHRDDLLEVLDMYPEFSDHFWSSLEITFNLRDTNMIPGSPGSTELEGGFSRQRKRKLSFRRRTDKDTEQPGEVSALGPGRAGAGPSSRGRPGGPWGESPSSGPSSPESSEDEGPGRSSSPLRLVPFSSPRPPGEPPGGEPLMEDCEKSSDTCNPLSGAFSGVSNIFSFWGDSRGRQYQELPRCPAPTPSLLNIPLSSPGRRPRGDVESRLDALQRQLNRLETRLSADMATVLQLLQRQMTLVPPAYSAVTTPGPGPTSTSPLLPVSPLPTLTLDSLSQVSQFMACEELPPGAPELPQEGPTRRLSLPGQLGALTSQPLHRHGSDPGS
row,SMILES,"hERG current change (%, negative = inhibition) at 1uM"
1,OCC1(Cc2ccccc2Cl)CCN(C/C=C/c2ccccc2)CC1,-27.8%
2,COc1cccc(NC(=O)CN(C)C(=O)c2ccccc2Sc2ccccc2C#N)c1,8.02%
3,CN(C)c1ccc(NC(=O)CSc2nc3ccccc3c(=O)n2CC2CCCO2)cc1 (centres unmarked),17.3%
4,COC(=O)[C@@H](NC(=O)c1ccccc1)[C@@H](C)O,5.85%
5,CCN1CCN(C(=O)Cn2ncc3c2-c2ccccc2OC3)CC1,0.123%
6,O=C(N/N=C1/CCc2ccccc21)C1CC1,6.47%
7,O=C(NCc1ccco1)c1ccc2c(=O)n(CC3CCCO3)c(=S)[nH]c2c1 (centres unmarked),4.98%
8,Cc1ccc(C(OCC(O)CNCc2ccc(F)cc2)c2ccccc2)cc1.O=C(O)C(=O)O (centres unmarked),-75.4%
9,O=C(Nc1ccnn1C1CCN(Cc2ccc3nonc3c2)CC1)c1cccc(F)c1,-1.92%
10,O=S(=O)(c1ccccc1)N(CC(O)COc1ccccc1)c1ccccc1 (centres unmarked),7.47%
11,Cc1ccc(NC(=S)c2nc3ccccc3[nH]2)c(C)c1,14.6%
12,Cn1c(=O)[nH]c(=O)c2c1nc(SCCN1CCCCC1)n2CCCc1ccccc1,-57.3%
13,C=CCNC(=O)CSc1ccc(Cl)cc1,13.7%
14,CCOC(=O)c1cnc2ccc(OCC)cc2c1N1CCN(C)CC1.Cl,-15.6%
15,Cc1sc2nc(C(C)C)nc(SCC(=O)N3CCN(C(=O)c4ccco4)CC3)c2c1C,-41.5%
16,CCN1CCN(C(=O)c2cc3c(=O)n(C)c4ccccc4c3n2C)CC1,8.54%
17,O=C(Nn1cnnc1)c1cc([N+](=O)[O-])cc([N+](=O)[O-])c1,5.11%
18,Cc1ccc(S(=O)(=O)N(CC(O)CN2CCCCC2)c2cccc([N+](=O)[O-])c2)cc1 (centres unmarked),-73.1%
19,OC(COc1cccc2ccccc12)CN1CCCC1 (centres unmarked),-1.17%
20,CCn1ccnc1CN1CCC(n2nccc2NC(=O)CCc2ccccc2)CC1,15.9%
21,O=C(O)c1ccc2c(=O)[nH]c(CN3CCOCC3)nc2c1,15.6%

row,SMILES,"hERG current change (%, negative = inhibition) at 1uM"
1,COc1ccc2[nH]c3c(NCCN(C(C)C)C(C)C)ncnc3c2c1,-71.9%
2,COC(=O)Cc1c(O)ccn(Cc2ccccc2OC)c1=O,10.5%
3,CCCNc1c(NS(=O)(=O)c2ccc(C)c(C)c2)c(=O)oc2ccccc12,-6.38%
4,COc1ccc(CNS(=O)(=O)c2ccc(-n3cnnn3)c(OC)c2)cc1,-2.65%
5,O=C(NN1C(=O)c2ccccc2NC1c1ccco1)c1ccc(Br)cc1 (centres unmarked),-50.4%
6,CCCOc1ccccc1N/C(=N/c1nc(C)cc(C)n1)NC(=O)Nc1ccc(Cl)cc1,8.59%
7,CCn1c(SCC(=O)Nc2nc(C)c(C)s2)nnc1-c1cccs1,-62.5%
8,Cc1c(C(=O)N2CCN(CCc3ccccn3)CC2)oc2ccc(Cl)cc12,-84.6%
9,CC1(C(=O)NC(=S)N(Cc2ccccc2)c2ccccn2)CC1(Cl)Cl (centres unmarked),12.4%
10,O=C(O)CSC1=NC(=Nc2cccc(Cl)c2)C2(CCCCC2)N1c1ccccc1,19.9%
11,Cc1ccc(S(=O)(=O)N2CCN(c3ccccc3)CC2)cc1C(=O)NC1CCCCC1,10.8%
12,COc1ccc(OC)c(NC(=O)C2CCCN(S(=O)(=O)c3ccc(-n4cnnn4)cc3)C2)c1 (centres unmarked),5.12%
13,Cc1ccc(-c2ccnc3c(Cl)c(C)nn23)cc1,13.3%
14,CC(=O)c1cccc(NC(=O)/C(=C\c2ccco2)NC(=O)c2ccco2)c1,-50.7%
15,Brc1ccc(Oc2nnnn2-c2ccccc2)cc1,11%
16,Cc1cc(Br)ccc1NC(=O)CN1C(=O)C2CC=CCC2C1=O (centres unmarked),2.16%
17,Cc1ccc(CS(=O)(=O)Cc2ccc(C(=O)N3CCC4(CC3)OCCO4)o2)cc1,-1.4%
18,Cc1ccsc1C(=O)C1CCCN(Cc2ccn[nH]2)C1 (centres unmarked),9.05%
19,Cc1cc(C)nc(SCC(=O)N(C)CC(=O)Nc2c(Cl)cccc2Cl)n1,7.52%
20,O=C1CC2(CCN(C(=O)COc3ccc(Cl)cc3)CC2)Oc2ccccc21,-70.4%
21,OCC1(Cc2ccc(F)cc2F)CCCN(Cc2ccc(Cl)cc2)C1 (centres unmarked),-15%

row,SMILES,"hERG current change (%, negative = inhibition) at 1uM"
1,CC(C)(C)Nc1nc(Cl)nc(N(C#N)CN2C(=O)c3ccccc3S2(=O)=O)n1,16.1%
2,N=c1c2c(-c3ccccc3)c(-c3ccccc3)n(Cc3ccco3)c2ncn1CCN1CCOCC1,-72.3%
3,COCCn1c(=N)c(C(=O)NCCc2ccc(OC)cc2)cc2c(=O)n3cccc(C)c3nc21,-95.4%
4,CCOC(=O)c1[nH]c(C)c(C(=O)N2CCN(c3ccccc3)CC2)c1C,-3.94%
5,Nc1ccc(C(=O)NCc2ccccc2)cc1,8.94%
6,CCc1nnc(NC(=O)C2COc3ccccc3O2)s1 (centres unmarked),2.41%
7,CN(C)S(=O)(=O)c1cccc(-c2nnc(SCc3ccc4c(c3)OCCO4)o2)c1,-0.0123%
8,CSCCC(=O)N(C)CC1CCN(CCc2cccc(C(F)(F)F)c2)CC1,-27.3%
9,Cc1cccc2c(N)c3c(nc12)N(C)CC3.O=C(O)C(=O)O,7.57%
10,O=C(Cc1ccccc1)N1CCN(C2CCCCCC2)CC1.O=C(O)C(=O)O,4.29%
11,CN(C)S(=O)(=O)c1ccc(N2CCCC2)c(C(=O)N2CCN(c3ccc([N+](=O)[O-])cc3)CC2)c1,-84%
12,C[C@H](OC(=O)n1ccnc1)[C@@H]1O[C@@]2(C)CCC[C@@H]1O2,15.1%
13,COc1ccc(OCC(=O)Nc2ccc3c(c2)nc(CCN2CCCCC2)n3C)cc1,-31.3%
14,Cc1cc(C)nc(SCc2ccc([N+](=O)[O-])cc2)n1,6.29%
15,Cc1[nH]c2ccc(C(=O)N3CCN(Cc4ccccc4)CC3)cc2c1C,0.829%
16,CCOC(=O)C1(Cc2ccccc2)CCN(Cc2cccc(OC)c2O)CC1,-31%
17,COc1ccc(CC(=O)Nc2cc(S(=O)(=O)N3CCCCC3)ccc2N2CCN(C)CC2)cc1,-7.26%
18,Cc1cccc(NC(=O)c2cc3c(=O)n4ccccc4nc3s2)c1,11.5%
19,CC(C)Cn1c(-c2ccc(F)cc2)n[nH]c1=S,11.6%
20,O=C(NCc1ccco1)C1CCN(c2ccc(S(=O)(=O)N3CCOCC3)cc2[N+](=O)[O-])CC1,-51.5%
21,O=C(c1ccc(-c2cccc(C(F)(F)F)c2)o1)N1CCCCCCC1,5.25%

row,SMILES,"hERG current change (%, negative = inhibition) at 1uM"
1,O=C(NCc1ccccc1)/C(=C/c1ccc([N+](=O)[O-])cc1)NC(=O)c1ccco1,-31%
2,Cc1cc(C)c(CN2CCC(CO)(CCOc3ccccc3)CC2)cc1C,-0.659%
3,COc1ccc(C2CC(c3cccc(OC)c3OC)n3nnnc3N2)cc1 (centres unmarked),-4.26%
4,CCOC(=O)CSc1ncnc2c(C(=O)OCC)c3n(c12)CCC3,-10.4%
5,Cc1ccc(CNC(=O)c2cc3c(=O)n4ccccc4nc3n(Cc3ccco3)c2=N)cc1,-38.1%
6,Cc1csc(SC(C)C(=O)NC2CCCCC2C)n1 (centres unmarked),7.18%
7,O=C(CNC(=S)N(CCCN1CCOCC1)Cc1cccs1)NCCCN1CCOCC1,16.3%
8,CCN1CCCC1CNC(=O)c1cc2cc(OC)c(OC)cc2[nH]1 (centres unmarked),16.2%
9,CCOC(=O)N1CCN(c2ccnc3cc(Cl)ccc23)CC1,-36.7%
10,COc1ccccc1CCNC(C)CCc1ccc(O)cc1 (centres unmarked),-10.8%
11,O=C(CCc1ccccc1)Nc1ccnn1C1CCN(Cc2ccc(OCCO)cc2)CC1,-9.11%
12,O=C(CN1CCN(Cc2ccccc2)CC1)N=Nc1c(O)[nH]c2ccccc12,-37.6%
13,CCCCCn1c(CN2CCN(C)CC2)nc2c1c(=O)n(C)c(=O)n2C,-5.24%
14,CCC12CCCN3CCc4c(n(c5ccccc45)C(O)(C(=O)OC)C1)C32 (centres unmarked),-2.18%
15,Cn1c(=O)[nH]c(=O)c2c1nc(N1CCCCCC1)n2CCSc1nc2ccccc2o1,7.86%
16,Cc1ccc(OCCOCCn2cnc3ccccc3c2=O)c([N+](=O)[O-])c1.O=C(O)C(=O)O,-6.31%
17,CCN(CC)CCSc1nnc2c3ccccc3n(CCc3ccccc3)c2n1,-18.1%
18,CC(C)CCC(CCN1CCCC1)c1ccc2c(c1)OCO2.O=C(O)C(=O)O (centres unmarked),-83.3%
19,Cc1ccc(C(=O)N/C(=C\c2ccc(Cl)cc2)C(=O)NCC2CCCO2)cc1 (centres unmarked),-38.7%
20,COc1cc(CN(C)CCc2ccccc2)ccc1OCc1ccccc1,-12.2%
